# This is one part of a sample in which the strongest signals are shown more often than they occur.
# Assays:
# Experiment in all cases: glycan array binding signal (z-score within array); higher = stronger binding
# Conditions in all cases: glycan notation: IUPAC condensed, linker removed
# [1] = target: Fuc(a1-2)Gal(b1-3)GlcNAc(b1-2)Man(a1-3)[Fuc(a1-2)Gal(b1-3)GlcNAc(b1-2)Man(a1-6)]Man(b1-4)GlcNAc(b1-4)GlcNAc
# Summary of the method: (§1)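 Glycan array data were curated from 3228 arrays in the Consortium for Functional Glycomics database and kept only where the protein sequence was available. Glycan names were converted to IUPAC-condensed notation, and columns mapping to the same glycan were averaged. The binding signal is a within-array Z-score, averaged across arrays of the same protein sequence at different concentrations or buffers and across linkers. Negative Z-scores can be read as non-binding.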
# [2] = target: Fuc(a1-2)Gal(b1-3)[Fuc(a1-4)]GlcNAc(b1-2)Man(a1-3)[Fuc(a1-2)Gal(b1-3)[Fuc(a1-4)]GlcNAc(b1-2)Man(a1-6)]Man(b1-4)GlcNAc(b1-4)GlcNAc
# Summary of the method: as §1
# [3] = target: Fuc(a1-2)[Gal(a1-3)]Gal(b1-4)Glc
# Summary of the method: as §1
# [4] = target: Fuc(a1-2)[Gal(a1-4)]Gal(b1-4)GlcNAc
# Summary of the method: as §1
# [5] = target: Fuc(a1-2)[GalNAc(a1-4)]Gal(b1-4)GlcNAc
# Summary of the method: as §1
# [6] = target: Fuc(a1-3)[Gal(b1-4)]GlcNAc(b1-4)Gal(b1-4)[Fuc(a1-3)]GlcNAc
# Summary of the method: as §1
# [7] = target: Gal(a1-3)[Gal(a1-4)]Gal(b1-4)GlcNAc
# Summary of the method: as §1
# Gal(b1-2)Gal = target: Gal(b1-2)Gal
# Summary of the method: as §1
# [8] = target: Gal(b1-4)GlcNAc(b1-2)Man(a1-3)[Gal(b1-4)GlcNAc(b1-2)Man(a1-6)]Man(b1-4)GlcNAc(b1-4)GlcNAc
# Summary of the method: as §1
# [9] = target: Gal(b1-4)GlcNAc(b1-3)Gal(b1-4)GlcNAc(b1-3)Gal(b1-4)GlcNAc
# Summary of the method: as §1
# [10] = target: Gal(b1-4)GlcNAc(b1-3)[GlcNAc(b1-6)]Gal(b1-4)GlcNAc
# Summary of the method: as §1
# [11] = target: Gal3S(b1-3)[Fuc(a1-4)]GlcNAc
# Summary of the method: as §1
# Gal3S6S(b1-4)GlcNAc6S = target: Gal3S6S(b1-4)GlcNAc6S
# Summary of the method: as §1
# GalNAc(a1-3)GalNAc = target: GalNAc(a1-3)GalNAc
# Summary of the method: as §1
# GalNAc(b1-3)GalNAc = target: GalNAc(b1-3)GalNAc
# Summary of the method: as §1
# Glc(a1-6)Glc(a1-6)Glc = target: Glc(a1-6)Glc(a1-6)Glc
# Summary of the method: as §1
# Glc(b1-6)Glc = target: Glc(b1-6)Glc
# Summary of the method: as §1
# GlcA(b1-6)Gal = target: GlcA(b1-6)Gal
# Summary of the method: as §1
# [12] = target: GlcNAc(a1-4)Gal(b1-4)GlcNAc(b1-3)Gal(b1-4)GlcNAc(b1-3)Gal(b1-4)GlcNAc
# Summary of the method: as §1
# [13] = target: GlcNAc(a1-4)Gal(b1-4)GlcNAc(b1-3)Gal(b1-4)[Fuc(a1-3)]GlcNAc(b1-3)Gal(b1-4)[Fuc(a1-3)]GlcNAc
# Summary of the method: as §1
# [14] = target: GlcNAc(a1-6)Gal(b1-4)GlcNAc
# Summary of the method: as §1
# [15] = target: GlcNAc(b1-4)[GlcNAc(b1-6)]GalNAc
# Summary of the method: as §1
# Man(a1-6)Man = target: Man(a1-6)Man
# Summary of the method: as §1
# [16] = target: Neu5Ac(a2-3)Gal(b1-3)GlcNAc(b1-3)Gal(b1-3)GlcNAc
# Summary of the method: as §1
# [17] = target: Neu5Ac(a2-3)Gal(b1-3)GlcNAc6S
# Summary of the method: as §1
# [18] = target: Neu5Ac(a2-3)Gal(b1-4)[Fuc(a1-3)]GlcNAc(b1-3)Gal(b1-4)GlcNAc
# Summary of the method: as §1
# [19] = target: Neu5Ac(a2-3)Gal(b1-4)[Fuc(a1-3)]GlcNAc(b1-6)[Gal(b1-3)]GalNAc
# Summary of the method: as §1
# [20] = target: Neu5Ac(a2-3)Gal6S(b1-4)[Fuc(a1-3)]GlcNAc
# Summary of the method: as §1
# Neu5Ac(a2-3)GalNAc = target: Neu5Ac(a2-3)GalNAc
# Summary of the method: as §1
# [21] = target: Neu5Ac(a2-6)Gal(b1-4)GlcNAc(b1-3)Gal(b1-4)GlcNAc(b1-3)Gal(b1-4)GlcNAc
# Summary of the method: as §1
# Neu5Ac(a2-8)Neu5Ac = target: Neu5Ac(a2-8)Neu5Ac
# Summary of the method: as §1
# Neu5Ac(b2-6)GalNAc = target: Neu5Ac(b2-6)GalNAc
# Summary of the method: as §1
# [22] = target: Fuc(a1-2)Gal(b1-4)[Fuc(a1-3)]GlcNAc(b1-2)Man(a1-3)[Fuc(a1-2)Gal(b1-4)[Fuc(a1-3)]GlcNAc(b1-2)Man(a1-6)]Man(b1-4)GlcNAc(b1-4)GlcNAc
# Summary of the method: as §1
# [23] = target: Fuc(a1-2)[GalNAc(a1-3)]Gal(b1-4)GlcNAc
# Summary of the method: as §1
# [24] = target: Fuc(a1-3)[Gal3S(b1-4)]Glc6S
# Summary of the method: as §1
# [25] = target: Fuc(a1-3)[GalNAc(b1-4)]GlcNAc
# Summary of the method: as §1
# [26] = target: Fuc(a1-3)[Neu5Ac(a2-3)]Gal(b1-4)GlcNAc(b1-3)GalNAc
# Summary of the method: as §1
# [27] = target: Gal(b1-3)GalNAc(a1-3)[Fuc(a1-2)]Gal(b1-4)GlcNAc
# Summary of the method: as §1
# [28] = target: Gal(b1-3)[Fuc(a1-4)]GlcNAc(b1-2)Man(a1-3)[Gal(b1-3)[Fuc(a1-4)]GlcNAc(b1-2)Man(a1-6)]Man(b1-4)GlcNAc(b1-4)GlcNAc
# Summary of the method: as §1
# Gal(b1-4)Glc6S = target: Gal(b1-4)Glc6S
# Summary of the method: as §1
# [29] = target: Gal(b1-4)GlcNAc(b1-3)Gal(b1-3)GlcNAc
# Summary of the method: as §1
# [30] = target: Gal(b1-4)GlcNAc(b1-3)Gal(b1-4)GlcNAc
# Summary of the method: as §1
# Gal6S(b1-4)GlcNAc6S = target: Gal6S(b1-4)GlcNAc6S
# Summary of the method: as §1
# [31] = target: GalNAc(b1-4)GlcNAc(b1-2)Man(a1-3)[GalNAc(b1-4)GlcNAc(b1-2)Man(a1-6)]Man(b1-4)GlcNAc(b1-4)GlcNAc
# Summary of the method: as §1
# GlcA(b1-3)GlcNAc = target: GlcA(b1-3)GlcNAc
# Summary of the method: as §1
# [32] = target: GlcNAc(b1-2)Man(a1-3)[GlcNAc(b1-2)Man(a1-6)]Man(b1-4)GlcNAc(b1-4)GlcNAc
# Summary of the method: as §1
# [33] = target: GlcNAc(b1-4)GlcNAc(b1-4)GlcNAc
# Summary of the method: as §1
# GlcNAc(b1-6)GalNAc = target: GlcNAc(b1-6)GalNAc
# Summary of the method: as §1
# Man(a1-2)Man(a1-3)Man = target: Man(a1-2)Man(a1-3)Man
# Summary of the method: as §1
# [34] = target: Neu5Ac(a2-3)Gal(b1-4)GlcNAc(b1-2)Man(a1-3)[GlcNAc(b1-2)Man(b1-4)GlcNAc(b1-2)Man(a1-6)]Man(b1-4)GlcNAc(b1-4)GlcNAc
# Summary of the method: as §1
# [35] = target: Neu5Ac(a2-3)Gal(b1-4)GlcNAc(b1-3)Gal(b1-3)GlcNAc
# Summary of the method: as §1
# [36] = target: Neu5Ac(a2-3)Gal(b1-4)GlcNAc6S
# Summary of the method: as §1
# [37] = target: Neu5Ac(a2-3)Gal(b1-4)[Fuc(a1-3)]GlcNAc6S
# Summary of the method: as §1
# [38] = target: Neu5Ac(a2-3)[Neu5Ac(a2-6)]GalNAc
# Summary of the method: as §1
# [39] = target: Neu5Ac(a2-6)Gal(b1-4)GlcNAc(b1-2)Man(a1-3)[Gal(b1-4)GlcNAc(b1-2)Man(a1-6)]Man(b1-4)GlcNAc(b1-4)GlcNAc
# Summary of the method: as §1
# [40] = target: Neu5Ac(a2-6)Gal(b1-4)GlcNAc(b1-3)Gal(b1-4)GlcNAc
# Summary of the method: as §1
# [41] = target: Neu5Ac(a2-6)Gal(b1-4)GlcNAc6S
# Summary of the method: as §1
# [42] = target: Neu5Ac(a2-8)Neu5Ac(a2-8)Neu5Ac(a2-3)Gal(b1-4)Glc
# Summary of the method: as §1
# [43] = target: Neu5Ac(a2-8)Neu5Ac(a2-8)Neu5Ac(a2-8)Neu5Ac(a2-3)[GalNAc(b1-4)]Gal(b1-4)Glc
# Summary of the method: as §1
binder,measurement,setting,value
"MRCL (Homo sapiens), NP_872425.1 (protein) ATKVHFPFHTCDLRIDGDCFMVSSEADTYYRARMKCQRKGGVLAQIKSQKVQDILAFYLGRLETTNEVTDSDFETRNFWIGLTYKTAKDSFRWATGEHQAFTSFAFGQPDNHGLVWLSAAMGFGNCVELQASAAFNWNNQRCKTRNRYICQFAQEHISRWGPGS",glycan array binding signal (z-score),[1],3.42
same,glycan array binding signal (z-score),[2],0.034
same,glycan array binding signal (z-score),[3],2.33
same,glycan array binding signal (z-score),[4],-0.456
same,glycan array binding signal (z-score),[5],3.1
same,glycan array binding signal (z-score),[6],-0.365
same,glycan array binding signal (z-score),[7],0.889
same,glycan array binding signal (z-score),Gal(b1-2)Gal,-0.726
same,glycan array binding signal (z-score),[8],-0.358
same,glycan array binding signal (z-score),[9],4.88
same,glycan array binding signal (z-score),[10],4.12
same,glycan array binding signal (z-score),[11],-0.239
same,glycan array binding signal (z-score),Gal3S6S(b1-4)GlcNAc6S,0.67
same,glycan array binding signal (z-score),GalNAc(a1-3)GalNAc,-0.581
same,glycan array binding signal (z-score),GalNAc(b1-3)GalNAc,-0.074
same,glycan array binding signal (z-score),Glc(a1-6)Glc(a1-6)Glc,-0.679
same,glycan array binding signal (z-score),Glc(b1-6)Glc,-0.712
same,glycan array binding signal (z-score),GlcA(b1-6)Gal,0.237
same,glycan array binding signal (z-score),[12],1.88
same,glycan array binding signal (z-score),[13],1.11
same,glycan array binding signal (z-score),[14],5.62
same,glycan array binding signal (z-score),[15],-0.523
same,glycan array binding signal (z-score),Man(a1-6)Man,0.948
same,glycan array binding signal (z-score),[16],-0.295
same,glycan array binding signal (z-score),[17],-0.562
same,glycan array binding signal (z-score),[18],-0.637
same,glycan array binding signal (z-score),[19],-0.645
same,glycan array binding signal (z-score),[20],-0.64
same,glycan array binding signal (z-score),Neu5Ac(a2-3)GalNAc,-0.424
same,glycan array binding signal (z-score),[21],-0.367
same,glycan array binding signal (z-score),Neu5Ac(a2-8)Neu5Ac,-0.294
same,glycan array binding signal (z-score),Neu5Ac(b2-6)GalNAc,5.61
"HHL-2 (Homo sapiens), P07307 (protein) MAKDFQDIQQLSSEENDHPFHQGEGPGTRRLNPRRGNPFLKGPPPAQPLAQRLCSMVCFSLLALSFNILLLVVICVTGSQSEGHRGAQLQAELRSLKEAFSNFSSSTLTEVQAISTHGGSVGDKITSLGAKLEKQQQDLKADHDALLFHLKHFPVDLRFVACQMELLHSNGSQRTCCPVNWVEHQGSCYWFSHSGKAWAEAEKYCQLENAHLVVINSWEEQKFIVQHTNPFNTWIGLTDSDGSWKWVDGTDYRHNYKNWAVTQPDNWHGHELGGSEDCVEVQPDGRWNDDFCLQVYRWVCEKRRNATGEVA",glycan array binding signal (z-score),[1],-0.497
same,glycan array binding signal (z-score),[22],2.08
same,glycan array binding signal (z-score),[23],-0.68
same,glycan array binding signal (z-score),[6],-0.334
same,glycan array binding signal (z-score),[24],-0.68
same,glycan array binding signal (z-score),[25],-0.451
same,glycan array binding signal (z-score),[26],6.72
same,glycan array binding signal (z-score),[27],-0.536
same,glycan array binding signal (z-score),[28],0.043
same,glycan array binding signal (z-score),Gal(b1-4)Glc6S,-0.52
same,glycan array binding signal (z-score),[29],-0.728
same,glycan array binding signal (z-score),[30],-0.474
same,glycan array binding signal (z-score),[10],-0.539
same,glycan array binding signal (z-score),Gal6S(b1-4)GlcNAc6S,3.54
same,glycan array binding signal (z-score),[31],3.17
same,glycan array binding signal (z-score),GlcA(b1-3)GlcNAc,-0.012
same,glycan array binding signal (z-score),[32],-0.677
same,glycan array binding signal (z-score),[33],2.8
same,glycan array binding signal (z-score),GlcNAc(b1-6)GalNAc,-0.738
same,glycan array binding signal (z-score),Man(a1-2)Man(a1-3)Man,-0.028
same,glycan array binding signal (z-score),[34],2.39
same,glycan array binding signal (z-score),[35],3.56
same,glycan array binding signal (z-score),[36],-0.075
same,glycan array binding signal (z-score),[37],0.012
same,glycan array binding signal (z-score),[38],-0.847
same,glycan array binding signal (z-score),[39],0.34
same,glycan array binding signal (z-score),[40],-0.539
same,glycan array binding signal (z-score),[41],2.18
same,glycan array binding signal (z-score),[42],3.59
same,glycan array binding signal (z-score),[43],0.721
same,glycan array binding signal (z-score),Neu5Ac(b2-6)GalNAc,-0.379

# Reference: the supplement of paper PMC8728848
